Experimental data taken from PubChem BioAssay AID624354 (Sanford-Burnham Center for Chemical Genomics, 2012).
Where “and” joins values, the source holds several entries; their conditions need not be identical. Equal entries are not always repeated. About 3,800 (1.1%) of roughly 360,000 compounds were called active. The full list was thinned out, with actives kept by preference. A number with no mark means an inactive call.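 The calls were made as follows: active = compounds causing at least 50% loss of cell viability in the single-dose screen, relative to plate controls; inactive = the rest.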

test: TRAIL-exposed caspase-8 expressing cell killing – NB7+C8 cells, ATPlite luminescence, TRAIL sensitizer project, primary screen (AID 624354); settings: at 10 µM, stronger effect = higher value

SMILES	inhibition (viability loss, TRAIL sensitization)
CSCCC(NS(=O)(=O)c1ccccc1F)C(=O)N1CC=C(c2ccccc2)CC1 (stereo not given)	15.4%
CCOC(=O)C1=C(c2ccccc2)N=C2SCC(=O)N2C1c1ccc(O)c(OC)c1 (stereo not given)	-13.7%
Cc1ccc(C(=O)COC(=O)CCN2C(=O)C3C4CCC(C4)C3C2=O)cc1C (stereo not given)	-8.78%
Cn1c(SCC(=O)Nc2ccc(Br)cc2F)nnc1-c1ccco1	-0.204%
Brc1ccc(C2CC(c3ccccc3)=Nc3ccccc3N2)cc1 (stereo not given)	24.3%
COc1ccc(CC(N)c2csc(NC(=O)Cc3ccccc3)n2)cc1 (stereo not given)	-6.08%
CC(C)CCNC(=O)c1ccc2c(Cl)c3c(nc2c1)CCC3	63.8% (active)
CN(C)CCNC(=O)c1cccc(-c2cnc3c(NC=O)cc(-c4cccc(C(F)(F)F)c4)cn23)c1	59.1% (active)
CC(=O)NNc1cc(=O)c2c(=O)n(C)c(=O)n(C)c2[nH]1	7.17%
Cc1ccc(C2Nc3ccccc3C(=O)N2CCN2CCNC2=O)cc1 (stereo not given)	-20.4%
C=CCN(c1ccc(C(=O)Nc2cc(C)cc(C)c2)cc1)S(C)(=O)=O	-8.04%
Cc1ccc2nc(-c3ccc(Br)cc3)cn2c1	67.2% (active)
Cc1ccc(/C=N/NC(=O)C2=NNC(c3ccccc3)(c3ccccc3)C2)c(O)c1	20.2%
COc1ccc(OC)c(/C=C/C(=O)c2ccc3c(c2)OCO3)c1	12.1%
O=c1oc(-c2ccccc2NS(=O)(=O)c2ccc(Cl)cc2)nc2ccccc12	6.47%
CC1C(=O)N(Cc2ccccc2)c2ccccc2N1C(=O)c1ccccc1 (stereo not given)	-0.863%
Cc1ccc(-c2nc3ccc(Br)cn3c2Cc2ccccc2C(F)(F)F)cc1	12.7%
CCCCc1nc(NCCN)c(C#N)c2c1CSC(C)(C)C2	57.7% (active)
CCCCC(=O)Nc1cc(C)c2c(=O)oc3ccccc3c2n1	58.6% (active)
O=C(COc1cccc(F)c1)Oc1ccc(C(=O)c2ccccc2)cc1	7.92%
CN(C)NC(=O)C(NC(=O)c1ccc(N)cc1)C12CC3CC(CC(C3)C1)C2 (stereo not given)	-0.166%
Cc1ccccc1C(OCCN(C)C)C1CCCCC1 (stereo not given)	-0.767%
Cc1c(C2=CCN(S(=O)(=O)c3ccc(Cl)cc3)CC2)c2ccccc2n1C	9.41%

SMILES	inhibition (viability loss, TRAIL sensitization)
CC1=NNC(=O)C1CCC(=O)N/N=C\c1cccc(Cl)c1 (stereo not given)	-5.29%
COc1ccc(NS(=O)(=O)c2ccc(C)c(C(=O)N(C)Cc3ccc(OC)cc3OC)c2)cc1	17.8%
COCCn1c(SCC(=O)Nc2nc(C)cs2)nnc1C(C)C	-5.23%
O=C1C[C@@H]2c3c(cccc3CN1Cc1ccccc1)C[C@@H](O)[C@H]2O	-11.3%
CCCOC1CCCN(Cc2cn(C)nc2-c2ccccc2F)C1 (stereo not given)	3.04%
COc1cccc2c1C(=O)c1c(O)c3c(c(O)c1C2=O)CC(O)(C(C)=NNC(=O)c1ccc(Cl)c(Cl)c1)CC3OC1CC(N)C(O)C(C)O1 (stereo not given)	55.5% (active)
COc1ccc2oc(N)nc2c1	4.55%
Cc1ccc(C(=O)NNC2=Nc3cc([N+](=O)[O-])ccc3OC2)cc1	-18%
COc1ccc(C=C(C#N)C#N)c(CSc2ccccn2)c1	1.8%
CCOc1ccc(NC(=O)C2CCCN(C(=O)Nc3ccccc3)C2)cc1 (stereo not given)	-15.9%
COc1ccc(-c2nc(-c3ccccc3)no2)c(OC)c1	83% (active)
COc1ccc(C(=O)OCC(=O)c2ccc(C)c(S(=O)(=O)N3CCOCC3)c2)cc1OC	18.4%
Cc1ccccc1OCC(=O)Nc1nc(C)c(C(=O)N(C)C)s1	3.67%
COc1ccc(OC)c(/C=N/NC(=O)c2ccc[n+](CC(=O)c3ccccc3)c2)c1	-13.4%
CC(=O)Nc1c(-c2ccc(C)cc2)nc2ccc(Cl)cn12	-3.92%
O=C1/C(=C\c2ccc([N+](=O)[O-])cc2)CS(=O)(=O)C/C1=C/c1ccc([N+](=O)[O-])cc1	91.8% (active)
CC(=O)Nc1cccc(C(=O)OCC(=O)NCc2cc(C)c(O)c(C)c2)c1	-2.97%
O=C(Cc1ccccc1)N1CCN(S(=O)(=O)c2ccc([N+](=O)[O-])cc2)CC1	-7.16%
Cc1ccc(-c2cn3cc([N+](=O)[O-])ccc3n2)cc1	56.8% (active)
CC(C)(C)NC(=O)C(CCc1ccccc1)n1c(=O)c(-c2ccccc2)nc2ccccc21 (stereo not given)	-2.69%
N/C(=N\OC(=O)CCC1CCCCC1)c1ccccn1	-5.71%
Cc1[nH]n(-c2ccccc2)c(=O)c1/C=N/NC(=O)c1ccoc1C	53.8% (active)
COCCn1c(SCC(=O)c2[nH]c(C)c(C(C)=O)c2C)nc2ccccc2c1=O	-10%

SMILES	inhibition (viability loss, TRAIL sensitization)
O=C(Nc1c(Br)cc2c(c1Br)Cc1ccccc1-2)C(F)(F)F	2.23%
Cc1ccc(S(=O)(=O)/N=C(\CN2CCOCC2)N2CCOCC2)cc1	-0.117%
CC1COc2ccccc2N1C(=O)c1ccc(F)cc1 (stereo not given)	-8.83%
Cc1ccc([N+](=O)[O-])cc1S(=O)(=O)N1CCCN(C)CC1	1.18%
Cc1cc(NC(=O)CCC(=O)N(Cc2ccccc2)C(C(=O)NC2CCCC2)c2ccc(C)o2)no1 (stereo not given)	-0.804%
COc1ccc(CCNC(=O)CSc2nc(-c3ccc(OC)c(OC)c3)ccc2C#N)cc1	28%
Cc1ccc(S(=O)(=O)NC[C@H]2O[C@@H](n3cnc4c(N)ncnc43)[C@H](O)[C@@H]2O)s1	-2.79%
Cc1ccc(C(C)C)c(OCCSc2nc3ccccc3n2CC(=O)O)c1	-6.21%
COc1cc2nnn(-c3ccncc3)c2cc1OC	-16.3%
CCOc1ccc(NC(=O)N(CCC(C)C)C(C)c2ccco2)cc1 (stereo not given)	-2%
CN(C)S(=O)(=O)c1ccc(N2CCCC2=O)c([N+](=O)[O-])c1	4.63%
Cc1cccc(/C(N)=N/OC(=O)c2ccccc2Cl)c1	60.5% (active)
O=c1oc2ccccc2cc1-c1cn(-c2ccccc2)c(=S)[nH]1	82.7% (active)
COc1ccc(NC(=O)/C(Cl)=C(/Cl)S(=O)Cc2ccc(C)cc2)cn1 (stereo not given)	95.5% (active)
O=C(CP(=O)(c1ccccc1)c1ccccc1)N1CCOCC1	-4.37%
CCCNC(=O)C1(C)CCN1C(=O)Cc1ccc(-c2ccccc2)cc1 (stereo not given)	5.54%
CCOc1ccc(C(C)=O)cc1COC(=O)CNC(=O)c1cccs1	-4.84%
O=C(NCc1cccnc1)c1ccccc1NC(=O)c1c(F)cccc1F	-13.9%
c1ccc(-n2ncc(-c3nn[nH]n3)n2)cc1	8.97%
N=c1c2c3c(sc2nc2n1CCCCC2)CCCC3	0.553%
O=c1c(-c2ccccc2)cnc2n1CCS2	-0.958%
Cc1ccc(Cc2c(-c3ccccc3)nc3ccc(Cl)cn23)cc1	8.97%
Cc1cc(C)n2nc(C(=O)OCC(=O)N(C)CC(=O)Nc3ccc(F)cc3)nc2n1	2.14%

SMILES	inhibition (viability loss, TRAIL sensitization)
N#CCCN(C(=S)Nc1ccc(Cl)c(Cl)c1)C1CCCCC1	-41.1%
CC(C)=NN1C(=O)c2ccccc2NC1(C)C	0.317%
N#CCCn1ncc2ccccc21	-30.7%
Cc1ccc(C)c(S(=O)(=O)N2CCN(c3ncnc4sccc34)CC2)c1	66.5% (active)
OCC1(Cc2ccccc2C(F)(F)F)CCN(Cc2cccc3cnccc23)CC1	2.15%
COc1ccc(NC(=O)C2(C)Cc3c(-c4cccc(NC(C)=O)c4)ccnc3O2)cc1OC (stereo not given)	4.61%
Cc1ccc(NC(=O)c2ccc(Oc3ncccn3)cc2)cc1	1.61%
CC(=O)c1sc(N)nc1C	-3.29% and -3.98%
Cn1cc([N+](=O)[O-])c(C(=O)Nc2ccc3c(c2)OCCO3)n1	23.6%
COc1ccc(-n2nnnc2-c2nc3ccccc3s2)cc1	64.4% (active)
CCOc1ccc(Br)cc1S(=O)(=O)Nc1ccc(C(=O)OC(C)C(=O)N(C)c2ccccc2)cc1 (stereo not given)	9.56%
O=C(O)c1ccc(N/N=C/c2cn(-c3ccccc3)nc2-c2cccs2)cc1	76.2% (active)
COc1ccccc1-n1nnnc1S(=O)(=O)Cc1ccc(Cl)cc1	9%
COc1ccc(OC)c(NC(=O)CSc2nc(N)c(-c3ccccc3)c(=O)[nH]2)c1	-16.4%
CCN1CCCC1CNC(=O)Cn1cnc2ccc(S(=O)(=O)N3CCC(C)CC3)cc2c1=O (stereo not given)	3.92%
Cc1cccc(NS(=O)(=O)c2cccc(C(=O)NNC(=O)c3ccccc3O)c2)c1	24.7%
CCc1ccc(-n2c(=S)sc3c(=O)n(-c4ccccc4OC)c(=S)[nH]c32)cc1	-3.67%
CCc1nnc(NS(=O)(=O)c2ccc(NC(=O)c3cccc(OC(F)(F)C(F)F)c3)cc2)s1	-18.2%
CCN(CC)c1ccc(/C=N/Nc2nc(C)cc(C)n2)c(O)c1	51.5% (active)
COc1ccc(-c2cc3nc(NCCOc4ccccc4)ccn3n2)cc1	2.79%
CCN(CC(=O)Nc1ccc(C)c(S(=O)(=O)N(C)C)c1)Cc1ccccc1	9.33%
